Results from the OligoGym collection.
Further: reference of the scale not given here.

Each sequence was assayed against CDC34 (assay: pooled miR-30 sensor sort-seq; sequence = guide strand). Settings: shRNA.
For TCGTCGTAGAAGAGGTCTGAGC, the sensor-assay potency score (higher = more potent) was -1.59. TTGGTCTTCACGCAGTACTCGG gave a sensor-assay potency score (higher = more potent) of -1.15. ATGATGTCTGTGTACTCCCGAT gave a sensor-assay potency score (higher = more potent) of -1.21. TTCCACTTCCTGTACATCACGG gave a sensor-assay potency score (higher = more potent) of -0.553. In the case of TTGAGCTCCAGCAGCAGCGCCT, the sensor-assay potency score (higher = more potent) was -0.656. With TCGTCCACCAGTGTCACGCGGA the sensor-assay potency score (higher = more potent) was -0.898. TCGTAGAAGAGGTCTGAGCCCT gave a sensor-assay potency score (higher = more potent) of -0.356. TAGTCGATGGGGAACTTGAGGC showed a sensor-assay potency score (higher = more potent) of -1.23. TTGGTCAGGAACCGAAAGGCTG was tested, and the sensor-assay potency score (higher = more potent) was -0.731. TTCCTGTACATCACGGAGGCGT gave a sensor-assay potency score (higher = more potent) of -0.234. In the case of TAGTCGTCGTAGAAGAGGTCTG, the sensor-assay potency score (higher = more potent) was -0.479. TGGTCTTCACGCAGTACTCGGC was tested, and the sensor-assay potency score (higher = more potent) was -1.2. Work on TAGGGTGCCACATCTTGGTCAG yielded a sensor-assay potency score (higher = more potent) of 0.104. With TCCACTTCCTGTACATCACGGA the sensor-assay potency score (higher = more potent) was -0.313. In the case of TTAGGGTGCCACATCTTGGTCA, the sensor-assay potency score (higher = more potent) was -0.421. TGTCTGTGTACTCCCGATCCTT showed a sensor-assay potency score (higher = more potent) of -1.06. TCGTAGTAGTCGTCGTAGAAGA was tested, and the sensor-assay potency score (higher = more potent) was -1.53. TCCTCGTAGTAGTCGTCGTAGA was tested, and the sensor-assay potency score (higher = more potent) was -1.72. With TAGTAGTCGTCGTAGAAGAGGT the sensor-assay potency score (higher = more potent) was -0.785. For TTGCTCTCTTTCCACTTCCTGT, the sensor-assay potency score (higher = more potent) was -0.991. TAGATCGCCCTCGTCCACCAGT was tested, and the sensor-assay potency score (higher = more potent) was -0.743. Work on TCATCGTCCCCGAAGCAGCTGT yielded a sensor-assay potency score (higher = more potent) of -0.635. In the case of ACACTCAGGAGAATGGTCCTGA, the sensor-assay potency score (higher = more potent) was 0.312. TAGAAGAGGTCTGAGCCCTCGT gave a sensor-assay potency score (higher = more potent) of -0.00353.

The sequences below were run against CDC42BPB in the same assay as above. Settings: shRNA.
In the case of TTTGATTTCTTTATCTCGGTTT, the sensor-assay potency score (higher = more potent) was 0.716. Work on TAGAGCATCTCATACATGCAGA yielded a sensor-assay potency score (higher = more potent) of -0.774. TTCGATTTCTTCATTTAGCTTT gave a sensor-assay potency score (higher = more potent) of 0.598. For TCATCTTCAAACATGATCCAAA, the sensor-assay potency score (higher = more potent) was -0.68. For TTCTGAATCATGCACCTCCTTC, the sensor-assay potency score (higher = more potent) was -0.418. In the case of TTTCCTTGGACAACACTGGAGG, the sensor-assay potency score (higher = more potent) was -0.765. TTTCACTTCTAGCACATGGGAG gave a sensor-assay potency score (higher = more potent) of -0.202. In the case of TTGAAGTAGATCAAGCGTGGAG, the sensor-assay potency score (higher = more potent) was 0.0489. In the case of TTTAATGTCTCTGTGCACGTAA, the sensor-assay potency score (higher = more potent) was 0.422. TTATTTCAAAGTCTTCTCGATG gave a sensor-assay potency score (higher = more potent) of -1.07. TACTATTCTCTTAAGGTCCTAG showed a sensor-assay potency score (higher = more potent) of -0.0384. TTTGATTTTGGAAATCTCTTGC showed a sensor-assay potency score (higher = more potent) of 0.44.

The sequences below were run against CDC42SE1 in the same assay as above. Settings: shRNA.
In the case of TTGCTCCATGGCCTATCTCGGT, the sensor-assay potency score (higher = more potent) was -1.82. In the case of ATCTCATCTGCTCCTGAACTGC, the sensor-assay potency score (higher = more potent) was -1.52. TTCTCTTCTTCTTCGGCTGGGG was tested, and the sensor-assay potency score (higher = more potent) was -0.102.
